Measurements from PubChem BioAssay AID1159580 (chemical genetic matrix, 2015).
Among all 5,500 compounds or so, about 2,000 (36%) were called active. About 18% were inconclusive and are not listed. Cut-off read from the data, not from the text of the source: active = normalized growth mostly below about 0.91 (no sharp cut-off); inconclusive = no clear call, values can overlap the other calls; inactive = mostly above about 0.92. Some of the results follow.

Assay: chemical genetic growth profiling, strain panel (AID 1159580);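 note: tested at 20 µM; growth read once vehicle control cultures reached saturation at 30 °C; 1 = growth at the plate median or of vehicle wells; lower values mean less growth of the strain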
Conditions: S. cerevisiae deletion strains, growth OD
[1] = locus YDR150W, strain NUM1, hits give low values
[2] = locus YGR078C, strain PAC10, hits give low values
[3] = locus YHR030C, strain SLT2, hits give low values
[4] = locus YMR263W, strain SAP30, hits give low values
[5] = locus YMR307W, strain GAS1, hits give low values
[6] = locus YNL128W, strain TEP1, hits give low values
[7] = locus YNL153C, strain GIM3, hits give low values
[8] = locus YNL322C, strain KRE1, hits give low values
[9] = locus YPL055C, strain LGE1, hits give low values
[10] = locus YPL241C, strain CIN2, hits give low values
[11] = locus YAL040C, strain CLN3, hits give low values
[12] = locus YCL061C, strain MRC1 (second series), hits give low values
[13] = locus YDR363W, strain ESC2, hits give low values
[14] = locus YER002W, strain NOP16, hits give low values
[15] = locus YNL175C, strain NOP13, hits give low values
[16] = locus YNL197C, strain WHI3, hits give low values
[17] = locus YOR083W, strain WHI5 (second series), hits give low values

Measured: normalized growth

CCOC(=O)c1csc(N/N=C2/CCCc3ccccc32)n1
inactive: [1] 0.897 | locus YGR229C, strain SMI1, hits give low values 0.986 | locus YJR043C, strain POL32, hits give low values 0.965 | locus YLR058C, strain SHM2 (second series), hits give low values 0.976 | locus YLR262C, strain YPT6, hits give low values 0.868 | [6] 0.971 | [8] 1 | locus YOL006C, strain TOP1, hits give low values 0.849
active: locus YBR229C, strain ROT2, hits give low values 0.887 | locus YDL101C, strain DUN1, hits give low values 0.862 | locus YDL134C, strain PPH21, hits give low values 0.458 | locus YEL061C, strain CIN8, hits give low values 0.821 | [2] 0.899 | [3] 0.232 | locus YHR087W, strain rtc3, hits give low values 0.899 | locus YJR075W, strain HOC1, hits give low values 0.867 | locus YLR039C, strain RIC1, hits give low values 0.701 | locus YLR085C, strain ARP6, hits give low values 0.573 | locus YML094W, strain GIM5, hits give low values 0.749 | locus YMR219W, strain ESC1, hits give low values 0.92 | [4] 0.88 | [5] 0.631 | [7] 0.915 | locus YNL298W, strain CLA4 (second series), hits give low values 0.732 | locus YNR030W, strain Alg12, hits give low values 0.779 | [9] 0.692 | [10] 0.747 | locus YPR135W, strain CTF4, hits give low values 0.629

Cc1nccc2c1[nH]c1ccccc12
inactive: locus YAL013W, strain DEP1, hits give low values 1.01 | locus YAL021C, strain ccr4, hits give low values 0.956 | locus YAL026C, strain drs2, hits give low values 0.975 | locus YAL030W, strain snc1, hits give low values 0.992 | [11] 1.11 | locus YBL061C, strain skt5, hits give low values 0.975 | locus YBR009C, strain hhf1, hits give low values 0.971 | locus YBR023C, strain chs3, hits give low values 0.974 | locus YBR171W, strain sec66, hits give low values 0.969 | locus YBR231C, strain swc5, hits give low values 0.972 | locus YBR279W, strain paf1, hits give low values 0.991 | locus YCL011C, strain gbp2, hits give low values 0.965 | locus YCL016C, strain dcc1, hits give low values 0.99 | [12] 1.01 | locus YCL069W, strain vba3, hits give low values 0.977 | locus YCR088W, strain abp1, hits give low values 0.977 | locus YDL005C, strain med2, hits give low values 0.965 | locus YDL040C, strain nat1, hits give low values 0.983 | locus YDR001C, strain nth1, hits give low values 0.991 | locus YDR069C, strain doa4, hits give low values 0.941 | locus YDR137W, strain rgp1, hits give low values 0.967 | locus YDR159W, strain sac3, hits give low values 0.989 | locus YDR195W, strain ref2 1.03 | locus YDR297W, strain sur2, hits give low values 0.976 | locus YDR334W, strain swr1, hits give low values 0.971 | locus YDR335W, strain msn5, hits give low values 0.975 | [13] 1 | locus YDR392W, strain spt3, hits give low values 0.963 | locus YEL003W, strain gim4, hits give low values 0.983 | locus YEL037C, strain rad23, hits give low values 0.983 | locus YEL061C, strain CIN8 (second series), hits give low values 0.944 | [14] 0.991 | locus YER015W, strain faa2, hits give low values 0.991 | locus YER016W, strain bim1, hits give low values 0.984 | locus YER111C, strain swi4, hits give low values 0.973 | locus YER155C, strain BEM2 (second series), hits give low values 0.954 | locus YFR010W, strain ubp6, hits give low values 0.955 | locus YGL167C, strain pmr1, hits give low values 0.996 | locus YGL173C, strain kem1, hits give low values 0.981 | locus YGL227W, strain vid30, hits give low values 0.976 | locus YGL240W, strain doc1, hits give low values 0.968 | locus YGL253W, strain hxk2, hits give low values 0.959 | [2] 1.02 | locus YHR013C, strain ard1, hits give low values 0.951 | locus YHR027C, strain rpn1, hits give low values 0.996 | [3] 1.05 | locus YHR079C, strain IRE1, hits give low values 1.06 | locus YHR142W, strain chs7, hits give low values 0.97 | locus YJL092W, strain hpr5, hits give low values 0.963 | locus YJL095W, strain BCK1 (second series), hits give low values 0.972 | locus YJL095W, strain BCK1, hits give low values 1.03 | locus YJL115W, strain asf1, hits give low values 0.975 | locus YJL129C, strain trk1, hits give low values 0.959 | locus YJL154C, strain vps35, hits give low values 0.981 | locus YJL164C, strain tpk1, hits give low values 0.993 | locus YJL166W, strain qcr8, hits give low values 0.972 | locus YJL187C, strain SWE1, hits give low values 0.962 | locus YJR066W, strain TOR1, hits give low values 0.972 | locus YKL160W, strain elf1, hits give low values 0.995 | locus YKR026C, strain gcn3, hits give low values 0.983 | locus YKR091W, strain srl3, hits give low values 0.973 | locus YLL001W, strain dnm1, hits give low values 0.977 | locus YLL026W, hits give low values 0.999 | locus YLL041C, strain sdh2, hits give low values 0.979 | locus YLR027C, strain aat2, hits give low values 0.995 | locus YLR113W, strain HOG1, hits give low values 1.04 | locus YLR221C, strain rsa3, hits give low values 0.971 | locus YLR258W, strain gsy2, hits give low values 0.991 | locus YLR262C, strain YPT6 (second series), hits give low values 0.956 | locus YLR320W, strain mms22, hits give low values 0.97 | locus YLR342W, strain FKS1, hits give low values 0.968 | locus YLR357W, strain rsc2, hits give low values 1.04 | locus YLR370C, strain arc18, hits give low values 0.968 | locus YLR384C, strain iki3, hits give low values 0.996 | locus YML120C, strain ndi1, hits give low values 0.982 | locus YMR058W, strain fet3, hits give low values 0.983 | locus YMR125W, strain sto1, hits give low values 1.02 | locus YMR129W, hits give low values 0.984 | locus YMR205C, strain PFK2, hits give low values 1.01 | locus YMR231W, strain pep5, hits give low values 0.977 | [5] 1.01 | locus YNL071W, strain lat1, hits give low values 0.973 | locus YNL183C, strain NPR1, hits give low values 0.993 | [16] 0.955 | locus YNL209W, strain ssb2, hits give low values 0.993 | locus YNL248C, strain rpa49, hits give low values 0.955 | locus YNL322C, strain KRE1 (second series), hits give low values 0.993 | [8] 1.01 | locus YNR049C, strain mso1, hits give low values 0.976 | locus YOR001W, strain rrp6, hits give low values 0.943 | locus YOR070C, strain gyp1, hits give low values 0.98 | locus YOR080W, strain dia2, hits give low values 0.986 | [17] 1.03 | locus YOR083W, strain WHI5, hits give low values 0.994 | locus YOR106W, strain vam3, hits give low values 0.958 | locus YOR231W, strain MKK1, hits give low values 1.06 | locus YOR265W, strain rbl2, hits give low values 0.972 | locus YOR270C, strain vph1, hits give low values 0.913 | locus YOR290C, strain snf2, hits give low values 0.994 | locus YPL051W, strain arl3, hits give low values 0.988 | locus YPL078C, strain atp4, hits give low values 0.972 | locus YPL106C, strain sse1, hits give low values 0.978 | locus YPL240C, strain hsp82, hits give low values 0.986 | [10] 1.01 | locus YPL256C, strain CLN2, hits give low values 1.04
active: [15] 0.39

Cc1c2ccncc2c(C)c2c1[nH]c1ccccc12
active: [11] 0.101 | [12] 0.0557 | [1] 0.13 | [13] 0.153 | [14] 0.0868 | [2] 0.0788 | [4] 0.362 | [6] 0.083 | [7] 0.0799 | [15] 0.0703 | [16] 0.0671 | locus YNL224C, strain SQS1, hits give low values 0.0631 | [17] 0.079 | [9] 0.101
